Sampled rows, rich in hits. Any-hit rate of the full collection: about 4.7%.
TRHR agonist – agonists of human TRH receptor | P34981 | TRHR cells, calcium flux fluo-8, FDSS agonist mode | activation, % at 2 µM | actives 0.18% (n = 360,000); also: 0% is about no effect
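TRHR-expressing cells, plated overnight in medium with 10% serum, were loaded with fluo-8 calcium dye at room temperature. After a 10 s baseline, library compound was pin-added and calcium release was recorded kinetically (ex 480/em 530) as agonist response.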
D1 antag – blocks dopamine activation of the human D1 receptor. P21728. HEK293 TREx D1 cells, calcium flux, dopamine EC80; stronger effect = lower value. activity change, negative = inhibition, % at 10 µM. actives 3.2% (n = 360,000). AID 504652; in the data active = activity change below about -30%; also: % is scaled to controls: 0 for no effect and ±100 for the full control effect
Target sequence (P21728 whole entry, looked up): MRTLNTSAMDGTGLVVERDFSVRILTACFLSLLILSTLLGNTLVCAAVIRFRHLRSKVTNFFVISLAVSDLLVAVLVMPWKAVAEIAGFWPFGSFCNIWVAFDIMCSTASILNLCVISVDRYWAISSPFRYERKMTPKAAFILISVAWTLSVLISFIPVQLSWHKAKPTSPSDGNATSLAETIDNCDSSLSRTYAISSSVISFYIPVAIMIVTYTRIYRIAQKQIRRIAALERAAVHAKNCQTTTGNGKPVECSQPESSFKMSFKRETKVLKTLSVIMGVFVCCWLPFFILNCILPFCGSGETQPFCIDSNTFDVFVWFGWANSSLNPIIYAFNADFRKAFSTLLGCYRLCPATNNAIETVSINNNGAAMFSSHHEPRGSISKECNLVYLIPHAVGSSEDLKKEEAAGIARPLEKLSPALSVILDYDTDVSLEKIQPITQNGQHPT
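Compound effects on dopamine-evoked calcium signalling were measured in tetracycline-induced HEK293 Trex D1 cells. Dopamine at EC80 followed a 180 s compound pre-read, and fluorescence was tracked kinetically for 180 s more.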
D1 PAM – potentiators of human D1 dopamine receptor; AID 504651; actives 0.036% (n = 360,000); P21728; HEK293 TREx D1 cells, calcium flux, dopamine EC20 potentiation; potentiation, % at 10 µM; in the data active = potentiation above about 30%; also: 0% is about no effect
D1 agonist – activates the human D1 dopamine receptor; P21728; HEK293 T-REx D1 cells, calcium flux, agonist mode; activation, % at 2 µM; actives 1% (n = 360,000); AID 504660; also: 0% is about no effect
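Tetracycline-induced HEK293 TREx D1 cells, force-coupled to calcium signalling, were dye-loaded with a no-wash calcium kit. Compound was pin-added after a 10 s baseline. Fluorescence was read kinetically at 1 cycle/s for 180 s, with calcium rises flagged as agonism.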
TRHR PAM – allosterically enhances the human TRH receptor | actives 0.66% (n = 360,000) | AID 493056 | TRHR cells, fluo-8 calcium fluorescence, EC20 TRH enhancement | enhancement, % at 2 µM | P34981; in the data active = enhancement above about 30%; also: 0% is about no effect
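Enhancer read-out: after compound pinning and an initial kinetic agonist-mode read, an EC20 of TRH (10 nM final) was injected and fluo-8 calcium signal (Ex 480/Em 530) followed at 1 s/cycle for 100 cycles in TRHR-expressing cells.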
* = called active by the depositor; . = no result given. Rule as the data show it, unless noted: active = activation above about 30%; inactive = the rest.

SMILES	TRHR agonist	D1 antag	D1 PAM	D1 agonist	TRHR PAM
CCCCN(Cc1cc2ccccc2[nH]c1=O)C(=O)c1cccc(Cl)c1	-1	-14	0	0	-5
Cc1noc(C)c1C(=O)OCC(=O)N(C)C1CCS(=O)(=O)C1 (centres undefined)	0	-80*	-2	4	2
CCOc1ccccc1NC(=O)Cn1c(=O)n(-c2ccc(C)c(C)c2)c(=O)c2c(C)c(C(=O)N(C)C)sc21	0	8	-1	2	-1
CCc1cccc(CC)c1NC(=O)CCS(=O)(=O)c1ccc2c(c1)CCN2C(C)=O	-1	-2	-2	-1	1
Cc1ccccc1C1CC(c2ccccc2)Nc2ncnn21 (centres undefined)	-1	8	.	5	12
CCOC(=O)c1ccc(NC(=O)NCCOCCn2c(=O)oc3ccccc32)cc1	-2	-2	3	0	-1
O=C(NNC(=O)c1ccc(NC(=O)c2ccccc2)cc1)c1ccc(F)cc1	2	-67*	-3	4	-5
N=C(N=C(N)N)N1CCc2ccccc21	0	-37*	-7	1	2
COc1cccc(C2=CC(c3ccc(N(C)C)cc3)n3nnnc3N2)c1 (centres undefined)	1	-36*	-12	3	0
O=C(Cn1cc2c(n1)CCCC2)NCCCN1CCN(Cc2ccccc2)CC1	0	-24	-5	1	6
Nc1sc2c(c1C(=O)c1ccccc1)CCCC2	-1	-66*	-1	1	-4
COc1ccccc1NC(=O)Cn1c(=O)n(-c2cccc(C(C)=O)c2)c(=O)c2c3c(sc21)CN(C(C)=O)CC3	0	16	1	-1	1
CC(C)Cc1ccc(C(C)C(=O)Nc2ccccc2O)cc1 (centres undefined)	10	-26	-17	65*	-6
O=C(NCCCN1CCOCC1)c1ccc(-n2nc(C(F)(F)F)cc2-c2cccs2)cc1	-1	-25	-10	62*	10
C=CCNCc1ccc(C(=O)NCCCCCCC)cc1[N+](=O)[O-]	0	-7	-8	12	0
C/C(=N\NC(=O)C1CC1(c1ccccc1)c1ccccc1)c1cccc([N+](=O)[O-])c1 (centres undefined)	1	-77*	-5	1	-1
CCOC(=O)C1CCN(c2nc3c(S(=O)(=O)c4ccc(C)c(C)c4)nnn3c3ccc(Cl)cc23)CC1	0	-5	-8	2	-3
CCC1Oc2ccccc2N(CC(=O)NCC2CCCO2)C1=O (centres undefined)	-1	-3	-3	4	-2
CN1CCN(c2ccc(CNS(=O)(=O)c3ccccc3)cc2)CC1	0	-35*	-2	4	6
COc1ccc([C@H]2CC(=O)C=C(c3cc4ccccc4s3)C2)cc1OC	0	-48*	4	2	-8
Cc1ccc(N(C)C(=O)Cn2ncc3c([nH]c4ccccc43)c2=O)cc1C	0	1	2	-1	15
COCCOc1cc(NC(=O)CS(=O)CC(=O)N(C)C)c(Cl)cc1Cl (centres undefined)	0	17	1	3	-5
Cc1cccc(-n2c(=O)c3c(c4cc(C)ccc4n3C)n(CC(=O)Nc3ccc(C)c(C)c3)c2=O)c1	0	-8	-2	0	-1
CC(=O)N[C@@H](Cc1ccc(O)cc1)C(=O)N[C@H](C(=O)N[C@@H](C)C(=O)N[C@H](C#N)CC(=O)O)C(C)C	0	-17	-2	2	-9
CN(CC(=O)Nc1ccc(F)c(Cl)c1)S(=O)(=O)c1cccc2nsnc12	0	-34*	1	5	1
SMILES	TRHR agonist	D1 antag	D1 PAM	D1 agonist	TRHR PAM
COC(=O)c1sc2cccc(F)c2c1S(=O)(=O)N1CCN(c2ccc(C)cc2C)CC1	0	4	-5	4	-2
O=C(Cc1ccc(-c2ccccc2)cc1)Nc1ccccc1	1	-12	4	33*	10
CC(C)(C)C1CCc2c(C(=O)NNC(=O)/C=C/C(=O)O)csc2C1 (centres undefined)	1	-32*	-5	1	-12
Cc1ccccc1S(=O)(=O)Oc1ccccc1C(=O)Oc1ccccc1	1	-31*	-8	9	6
Cc1cc2oc(C(=O)Nc3ccc(S(=O)(=O)Nc4ncccn4)cc3)cc(=O)c2cc1Cl	0	-3	-5	0	-12
CCOc1ccc(NC(=O)Nc2nc(SCC)ns2)cc1	2	-41*	-6	27	-7
COc1cc(C(=S)N2CCOCC2)ccc1OC(=O)c1ccccc1[N+](=O)[O-]	0	-33*	-4	6	4
CCOc1ccc(CCNC(=O)c2ccc3[nH]c(C)c(C)c3c2)cc1	-1	-14	-5	3	-4
CCOC(=O)/C=C1/N(C)c2ccccc2C1(C)C	0	-3	1	1	0
O=C(c1ccc(Cl)cc1)c1ccc(Oc2cc(NN3CCCCC3)c([N+](=O)[O-])cc2[N+](=O)[O-])cc1	0	-8	-2	2	3
Cc1ccc(CC(NC(=O)c2ccccc2)C(=O)NC(CC(C)C)C(=O)O)cc1 (centres undefined)	0	6	-10	1	-7
N#Cc1nc(Cc2cccc3ccccc23)oc1NCCCN1CCOCC1	0	-42*	-11	8	16
CC(OC(=O)c1cccc(-n2cnnn2)c1)C(=O)Nc1cccc(Cl)c1 (centres undefined)	0	-36*	-5	8	-3
NS(=O)(=O)c1ccc(NC(=O)c2ccc(-c3ccccc3)cc2)cc1	0	10	12	6	-3
Cc1cccc2c1-c1sc(C(=O)NCCCN3CCN(c4cccc(Cl)c4)CC3)cc1CO2	0	-3	0	4	0
Cc1cccc(OC(=O)c2snnc2C)c1	0	-6	-1	0	-1
CCC(=O)OCc1c(C(F)(F)F)nn(C)c1Sc1ccc(F)cc1	1	0	3	9	0
Cc1ccc(C)c(NC(=O)CSc2nccn2-c2cccc(C)c2C)c1	0	-15	-4	9	0
Cc1cc(C)n(CCc2nc3c4ccccc4nc(N4CCN(c5ccccc5F)CC4)n3n2)n1	0	-3	1	2	-7
COc1cccc(NC(=O)NC(=O)c2c(C)cc(Cl)nc2Cl)c1	1	-41*	-4	2	5
CC(=O)N1CCC(N(CCN2CCOCC2)C(=S)Nc2ccc(C)cc2C)CC1	1	-31*	-5	3	2
Cc1ccc(C2=NS(=O)(=O)N(C)C(C(=O)NCc3ccccc3)=C2)cc1	-1	-47*	-9	5	-8
CN1CCN(/C(=N\O)c2nonc2N)CC1	0	-42*	-10	5	-8
COc1ccc(C(C)=O)cc1COC(=O)c1c(C)noc1C	0	-44*	-5	0	-1
Cc1noc(C)c1CSCC(=O)N1CCN(c2ccc(F)cc2)CC1	0	-32*	-3	13	3

Screens deposited in PubChem by National Center for Advancing Translational Sciences (NCATS).
